This note sets out measurements from the supplement of paper PMC6555819.

For the assay, the system named is VDR homodimer (NR concentration 270 nM). Description: PBM binding z-score (relative to random genomic background probes); higher = stronger binding; sequences stand for … in GC…GCGATTGACAGCGTAGAATGAAGG
Summed up:
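Ligand-free nuclear receptor dimers were applied to custom Agilent 4×180K protein-binding microarrays whose double-stranded probes carried direct-repeat seeds, single-nucleotide variants, half-site ablations and random human genomic background sequences in 34-nt variable regions. Incubation lasted 1 h. Binding z-scores were computed against the random background probes from regression-normalized fluorescence.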
CCGACTGTGGCAGAAAGGTTACCATACCATCCGG gave a PBM binding z-score of -0.259. For the sequence TCTAGTTGGTCAAAGGACACACACTCGAAATGCG, the PBM binding z-score was determined as 0.435. As to AATACAGGGTCACTAGGCTAGAGTAGGTACGAAT, the PBM binding z-score was 2.2. Sequence TGTGCTAGGTCAGTTGGTCAGCTAACGAGCTGCC displayed a PBM binding z-score of -0.504. The same measure for ATATGTAGGTTATCGGGTCATCCAGTTTGCGCAT: 3.89; for CCTAGTTGGTCAGGAGGTCTCACACCGGATATGA: 0.261. The result for TCTTGTAGATCAATATAGGTTAAGAAAGTGCGCT reads 0.0852. The sequence GTACCAAGGTGAATAGGCCGTTGATGAGTAGGCG yielded a PBM binding z-score of -0.141. The same measure for TCTGCTAGGGCAGTTGGTCAGCTAACGAGCTGCC: -1.08. The same measure for AGTCAAAATTCATCTAGGTAACGTAAGATATGCT: -0.296. For the sequence CCAGACAGGTGAGAAGGTTACTCAGCCTCGATTA, the PBM binding z-score came to 0.152. The result for AGTCAAAGTTCAGGACGAGGTAACATAAAGCACG reads 2.24; that for TGAATGAGGTTAAAGATCAGGGACCGTGGCGTCG, 0.608. With CAAAGTAGGTCAAAGGTCAAAGTCGAGCCAACCA, the PBM binding z-score is 3.8.

CCTTACGGGTCACTCCAGGTTATGGCATCGGAGT registered a PBM binding z-score of 1.62.

Sequence GCTTACGGGACAAAGGTTATAGCATGAATAGAAT showed a PBM binding z-score of 0.681.

For ACTATTAGTTGAGACGAGGGCAATCGATAGGTTG, the PBM binding z-score worked out at 1.06. The same measure for CTCGAAAGGTCCTGCTCAGGTGAGTATACCAAAC: -0.488.
